# Screening data as filed in PubChem BioAssay.
# A selection: hits, their analogues and other compounds. The true share with any hit is near 3.7%.
# BoNT F protease – BoNT F light chain protease inhibition. Multiplex microsphere protease cleavage assay, flow cytometry. inhibition, % at 10 µM. actives 0.22% (n = 360,000). AID 588497; in the data active means inhibition above about 35%, passing the limit was not always enough; inconclusive means no clear call, values can overlap the other calls; further: plate controls were buffer without enzyme for full effect and enzyme alone for no effect
# BoNT A protease – BoNT A light chain protease inhibition; inhibition, % at 10 µM; AID 588499; actives 0.17% (n = 360,000); multiplex microsphere protease substrate cleavage, flow cytometry; further: plate controls were buffer without enzyme for full effect and enzyme alone for no effect
# Anthrax LF inh2 – inhibitors of Bacillus anthracis lethal factor protease. P15917. actives 0.12% (n = 360,000). inhibition, % at 10 µM. AID 588501. multiplex microsphere protease cleavage assay, LF; further: plate controls were buffer without enzyme for full effect and enzyme alone for no effect
# BJeLR lethal – kills HRASV12-expressing BJeLR cells; inhibition, % (test concentration not listed); actives 0.17% (n = 300,000); BJeLR (HRASV12) viability, CellTiter-Glo ATP luminescence, 48 h; in the data active means inhibition above about 50%; inconclusive means no clear call, values can overlap the other calls
# Autofluor counter – counter-screen for toxin protease inhibitors: compound fluorescence; compound autofluorescence counterscreen, microsphere flow cytometry; active compounds read high; actives 3.1% (n = 360,000); AID 624483; fluorescence intensity (no concentration beside the values); in the data active means fluorescence intensity above about 16000; inconclusive means no clear call, values can overlap the other calls
# BH1578 lux ind – quorum light induction in luxS cqsA deficient V. cholerae; V. cholerae BH1578 lux reporter, luminescence, 6 h; activation, % at 18.7 µM; actives 0.16% (n = 350,000); AID 588436; in the data active means activation mostly above about 9.7%, no sharp cut-off; inconclusive means no clear call, values can overlap the other calls; inactive means mostly below about 3.7%
# Starred values were filed as active, the others as inactive; i = inactive; ? = inconclusive; nt = no result given. Unless noted, no stated cut-off is given here; in the data, active means inhibition above about 30%; inconclusive means no clear call, values can overlap the other calls; inactive means below that.
SMILES,BoNT F protease,BoNT A protease,Anthrax LF inh2,BJeLR lethal,Autofluor counter,BH1578 lux ind
CC12CCC(=O)N1C(C(=O)N1CCN(c3ccc([N+](=O)[O-])cc3)CC1)CS2 (stereo not drawn),-10,-1,-11,nt,3741,nt
COc1ccc(CNc2oc(COc3ccccc3)nc2C#N)cc1,3,1,-10,-5,9489,0
Cc1c(C(=O)NCc2cccs2)oc2ccccc12,-1,0,-3,3,23183*,i
O=C(c1cc([N+](=O)[O-])cc([N+](=O)[O-])c1)N(c1ccccn1)c1ccccn1,-11,0,-2,-11,2072,-1
COc1ccccc1NC(=O)CSc1ncn(-c2ccccc2)n1,9,?,-5,2,20548*,0
CC(C)/C=C1\CC/C(=C\c2ccc(N(C)C)cc2)C1=O,9,34*,16,-6,6586,0
COc1ccc2[nH]c(=O)c(CN(CCc3ccccc3)C(C)=O)cc2c1,3,2,0,-10,22156*,0
Clc1cccc(Nc2ncnc3c2cnn3-c2ccccc2)c1,-3,0,-2,0,5322,0
CCN1c2ccccc2NC2C1C(C(C)=O)C(=O)N2c1ccc(Cl)cc1 (stereo not drawn),4,20,9,2,19587*,0
Cc1cc(OCC(=O)OCC(=O)N(Cc2ccccc2)C(C)(C)C)ccc1Cl,4,0,-7,nt,3425,i
N#C/C(=C/C=C/c1ccccc1)C(=O)Nc1ccccc1,-10,?,-1,3,18225*,0
COc1ccc(CN(C)C(=O)c2ccc(NC(=O)CC3SC(N4CCCCC4)=NC3=O)cc2)c(OC)c1 (stereo not drawn),-4,-1,-3,nt,3023,i
Cn1c(=O)n(C)c2cc(S(=O)(=O)N3CCCCC3)ccc21,13,0,0,-11,3054,0
O=C(OCC#CCSc1nnc(-c2ccccc2)o1)c1ccco1,-1,0,6,-7,4565,3
CCn1c(SCC(=O)NCC(=O)Nc2ccc(F)cc2)nnc1-c1cccs1,-2,0,-2,3,7227,25*
Cn1c2c(c3ccccc31)CCSC2=O,1,0,-5,6,22095*,-14
Cc1ccc(C(=O)NNC(=O)CSc2nnc(-c3ccncc3)n2-c2ccc(C)cc2)cc1,2,2,-7,-10,20719*,0
CCOCCCNC(=O)c1ccc2c(=O)n(CCCOCC)c(=S)[nH]c2c1,-2,-2,-2,-4,4089,3
CCOC(=O)c1nn(-c2ccccc2)c(=O)cc1SC(C)CC (stereo not drawn),-3,-2,0,4,23432*,-3
COc1ccc(S(=O)(=O)N2CCN(C(=O)CC(C)C)CC2)cc1,40*,4,-4,-13,2951,1
COc1ccc(-c2noc(C3CCCN(C(=O)c4c(F)cccc4F)C3)n2)cc1OC (stereo not drawn),-12,5,-3,-5,3255,-1
O=C(c1cc(-c2cccs2)on1)N1CCN(C(c2ccccc2)c2ccccc2)CC1,6,0,-1,-5,3681,3
O=C(O)C1(Nc2ccc(Cl)cc2)CCCC1,-10,0,1,nt,3982,-2
CC(=O)Nc1ccc(/C=N/Nc2nncc3ccccc23)cc1,48*,5,0,-2,3024,i
C=CCn1c(SCC(N)=O)nnc1-c1ccccc1O,18,1,4,-3,3142,0
O=C(c1ccc(=O)oc1)N1CCN(C(c2ccccc2)c2ccccc2)CC1,-4,?,-3,0,23517*,i
O=C1NC(=O)[C@]2(Cc3ccccc3N3CCN(c4ccccc4)CC32)C(=O)N1c1ccccc1 (stereo partly drawn),-5,-2,-3,-2,24028*,i
Cn1c(=O)c(N)c2c3c(c(Br)ccc31)C(=O)c1ccccc1-2,-1,38*,19,-1,3760,i
CC(C)(C)OC(=O)N1CCN(C(=O)c2ncn3c2c(=O)[nH]c2ccccc23)CC1,-1,0,-8,nt,3771,0
CC(=O)Nc1nc(SCc2ccc(Cl)cc2Cl)n[nH]1,3,?,-8,-1,19910*,i
